Measurements published in PubChem BioAssay AID907 (National Center for Advancing Translational Sciences (NCATS), 2007).
Some of the results follow. Inconclusive results are not listed. The source made the active and inactive calls. Calls come from the whole dose curve; as a rule, active = well fitted activation curve with a large enough effect; inconclusive = small, poorly fitted or top-dose-only effect, or effect the other way; inactive = flat fitted curve, though single readings scatter.

experiment: Confirmation Concentration-Response Assay for Cell signaling CRE-BLA (Fsk stim) - HEK293 CREB Luciferase; settings: HEK293 CRE-luc2P, NKH477 EC10 potentiation, luminescence, 4 h
Excerpt: NIH Molecular Libraries Screening Centers Network [MLSCN] NIH Chemical Genomics Center [NCGC] MLSCN Grant: 1X01MH079867-01 Assay Provider: Marshall W. Nirenberg, U.S. National Heart, Lung and Blood Institute CRE Luciferase Assay Overview Memories persist for different lengths of time, from seconds or minutes to a lifetime. There are two kinds of memory: short-term memory (STM) and long-term memory (LTM). STM lasts for minutes to hours, which maybe mediated by modifications of molecules involved in synaptic functions. LTM lasts for days or longer, and may be due to the formation of new synapses or restructuring of existing synapses. LTM, but not STM, requires gene transcription and synthesis of proteins. CREB (cyclic-AMP Responsive Element Binding Protein) is one of the candidates plays an important role for enhancement of some types of LTM. CREB, a family of transcription factors, regulates the transcription of genes containing cAMP Responsive Elements (CRE). CRE is a nucleotide sequence often found in the promoter regions of genes that are binding sites for CREB. Using a luciferase reporter-gene under control of cAMP responsive element, a cell-based assay [CRE-luc2P HEK293 developed by Promega] was used to measure forskolin-induced signaling. The selected compounds were measured for their ability to modulate positively the action of EC10 NKH 477, a water soluble forskolin, on reporter gene activity. Compounds were screened in a titration series in 1536-well format. Positive modulators were identified based on the AC50 values derived from the screening data.
NCGC Assay Protocol Summary 2500 cells/5uL in DEME with 1% FBS was dispensed into 1536-well plates and cells were cultured at 37 degrees Celsius overnight. Next day 23 nL of compounds or DMSO were delivered to each well using a pin tool, and 1uL of EC10 level of NKH 477, or EC100 level of IBMX, a PDE inhibitor, in the present of NKH 477, or assay medium was added. And then the plates were incubated at 37 degrees Celsius for 4 hours. 6 uL of Bright-Glo luciferase (Promega, WI) was added to each well. After incubated at room temperature for 10min the plates were measured for luminescence intensity on a ViewLux (Perkin Elmer) detector. Keywords: NIH Roadmap, MLSCN, MLSMR, qHTS, NCGC, CRE, luciferase, reporter-gene assay.

Potency, active:
Cc1nc(SCC(=O)Nc2cc(C)on2)c2c3c(sc2n1)CCCC3 4.47 µM
Cc1nn(-c2ccccc2)c2sc(C(=O)N(Cc3ccco3)C(C)C(=O)NC(C)(C)C)cc12 (stereo not given) 4.47 µM
CCc1nc(Nc2ccc3nccnc3c2)c2oc3ccccc3c2n1 1.26 µM
COc1ccc(CCNC(=O)CSc2nc(C)nc3c2oc2ccccc23)cc1OC 10 µM
CC1CCc2sc3nc(N4CCN(CCO)CC4)n4ncnc4c3c2C1 (stereo not given) 12.6 µM
